TRHR agonist: qHTS for Small Molecule Agonists and Allosteric Enhancers of Human TRH Receptor: Primary Screen for Agonists. Thyrotropin-releasing hormone receptor (Homo sapiens), P34981. activation, % at 2 µM. TRHR cells, calcium flux fluo-8, FDSS agonist mode. 360,000 tested, 0.18% active. AID 493084, 2011
Target sequence (P34981 whole entry, looked up): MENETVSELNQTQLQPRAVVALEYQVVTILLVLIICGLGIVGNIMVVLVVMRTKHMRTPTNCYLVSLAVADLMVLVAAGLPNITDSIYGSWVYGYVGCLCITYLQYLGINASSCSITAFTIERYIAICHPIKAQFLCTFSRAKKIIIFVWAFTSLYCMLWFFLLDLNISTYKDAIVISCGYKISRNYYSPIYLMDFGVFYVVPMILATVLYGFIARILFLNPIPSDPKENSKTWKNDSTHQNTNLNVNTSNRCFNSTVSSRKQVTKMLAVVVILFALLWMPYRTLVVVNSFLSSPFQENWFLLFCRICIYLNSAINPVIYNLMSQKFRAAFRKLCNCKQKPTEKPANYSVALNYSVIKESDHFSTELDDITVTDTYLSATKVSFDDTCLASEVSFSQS
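Steps: seed TRHR cells overnight; add fluo-8 no-wash Ca dye, RT 30 min–1.5 h; record 10 s baseline; pin-transfer compounds; monitor fluorescence 1 cycle/s for the agonist window. Calcium increases flag candidate agonists.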
USP1 inh: Inhibitors of USP1/UAF1: Primary Screen; Ubiquitin carboxyl-terminal hydrolase 1 (Homo sapiens), O94782; recombinant USP1/UAF1, Ub-Rhodamine cleavage fluorescence; Potency, µM (top dose mostly 57.1 µM), usual class: inhibitors; 390,000 tested, 0.23% active; active = well fitted inhibition curve with a large enough effect; inconclusive = small, poorly fitted or top-dose-only effect; inactive = no such curve, though single readings can be large or run the other way; note: nearly all actives have a fitted effect of over 60% in size
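1 nM enzyme complex + cpd, 15 min RT; start with Ub-Rho 150nM final; kinetic fluorescence ex 480/em 540, 6 reads q60 s. Buffer 50mM HEPES pH 7.8, 0.5mM EDTA, 0.1 mg/ml BSA, 1mM TCEP, 0.01% Tween-20.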
D1 agonist: Allosteric Agonists of the Human D1 Dopamine Receptor: qHTS; D(1A) dopamine receptor (Homo sapiens), P21728; HEK293 T-REx D1 cells, calcium flux, agonist mode; activation, % at 2 µM; 360,000 tested, 1% active
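Agonism was scored from calcium flux recorded over 180 s (1 read/s) after pintool compound addition, following a 10-cycle baseline. Cells were inducible force-coupled HEK293 TREx D1, plated overnight at 30 C and loaded with no-wash calcium dye.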
D1 antagonist: Antagonist of Human D 1 Dopamine Receptor: qHTS; HEK293 TREx D1 cells, calcium flux, dopamine EC80; stronger effect = lower value; D(1A) dopamine receptor (Homo sapiens), P21728; activity change, negative = inhibition, % at 10 µM; 360,000 tested, 3.2% active; in the data active = activity change below about -30%
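Calcium flux readout: force-coupled, inducible Hek293 Trex D1 line, cells induced overnight at 30 C with tetracycline, dye-loaded 30–90 min at RT. Antagonism scored against EC80 dopamine challenge given 180 s after compound.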
D1 potentiator: Potentiators of Human D1 Dopamine Receptor: qHTS | potentiation, % at 10 µM | HEK293 TREx D1 cells, calcium flux, dopamine EC20 potentiation | D(1A) dopamine receptor (Homo sapiens), P21728 | 360,000 tested, 0.036% active; in the data active = potentiation above about 30%
TRHR enhancer: qHTS for Small Molecule Agonists and Allosteric Enhancers of Human TRH Receptor: Primary Screen for Enhancers | Thyrotropin-releasing hormone receptor (Homo sapiens), P34981 | TRHR cells, fluo-8 calcium fluorescence, EC20 TRH enhancement | enhancement, % at 2 µM | 360,000 tested, 0.66% active; in the data active = enhancement above about 30%
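TRHR-expressing cells loaded with fluo-8 calcium dye were read kinetically (ex 480/em 530) during compound addition, then stimulated with an EC20 of TRH (10 nM final). Enhancement of the Gq-mediated intracellular calcium response was scored.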
Hits are given with their value; – = inactive; ? = inconclusive; · = not tested or not shown; ! = a repeat was not active. The list is not random: actives were taken first. Their share in the collection is about 4.4%. Cut-off read from the data, not from the text of the source, unless noted: active = activation above about 30%; inactive = the rest.

SMILES	TRHR agonist	USP1 inh	D1 agonist	D1 antagonist	D1 potentiator	TRHR enhancer
O=C(CN1C(=O)NC2(CCCC2)C1=O)OCc1ccc(Br)cc1	–	–	–	-66	–	–
CCCc1nc2sc3ccccc3c(=O)c2c(=O)n1Cc1ccco1	–	–	80	–	–	–
Cc1cc(C)n(-c2ccc(NC(=O)C3CCCCN3Cc3cccc4c3OCO4)cc2)n1 (configuration not stated)	–	?	–	–	–	30
O=C(COC(=O)CNC(=O)C1CCCCC1)Nc1ccccc1	·	–	·	·	·	·
Cc1cc(=O)n2nc(N3CCCC(C(=O)NCCc4ccc(Cl)cc4)C3)sc2n1 (configuration not stated)	–	–	–	-35.4	–	–
COc1ccc(/C(C)=N/Nc2cccc(C(=O)O)c2)cc1OC	–	–	–	–	–	–
CCC(=O)Nc1sc2c(c1C(=O)Nc1cccc(C)c1)CCCC2	–	–	–	–	–	–
COc1ccc(C(C)(C)C)cc1NC(=O)c1cc(S(=O)(=O)N(C)C)ccc1N1CCCC1	–	–	–	-51	–	–
COCC1CCCN(Cc2cn(-c3ccccc3F)nc2-c2cc(C)sc2C)C1 (configuration not stated)	–	–	–	–	–	32.0
CCOC(=O)c1[nH]c(Cc2[nH]c(C(=O)OCC)c(C)c2CCC(=O)OC)c(CCC(=O)OC)c1C	–	–	–	-54.7	–	–
CCc1ccccc1NC(=O)N1CCOc2ccccc21	–	–	–	–	–	–
COc1ccc(C)cc1NC(=O)Nc1ccccc1	–	–	–	–	–	–
COc1ccc(CCNC(=O)CS(=O)Cc2nc(-c3ccc(C)cc3)oc2C)c(OC)c1 (configuration not stated)	–	–	–	–	–	–
O=C(CCNS(=O)(=O)c1ccc2c(c1)CCN2C(=O)C1CC1)Nc1ccc(F)cc1F	–	–	–	–	–	–
COc1cc(Nc2cc(C)nc3ncnn23)cc(OC)c1OC	–	–	–	-31	–	–
COc1ccc2c(c1)c(=O)c(S(=O)(=O)c1ccccc1)cn2CC(=O)Nc1ccc(C)c(Cl)c1	–	–	–	–	–	–
CC(OC(=O)CCCN=C1NS(=O)(=O)c2ccccc21)C(=O)Nc1ccccc1F (configuration not stated)	–	–	–	-39	–	–
CC(C)c1ccc(CNC(=O)C(=O)NCCCn2ccnc2)cc1	–	–	–	–	–	32
O=C(CCn1c(=O)c2cccn2c2ccc(F)cc21)NCc1cccc(F)c1	–	–	–	–	–	–
COc1ccc(-c2sc(Nc3ccccc3)n[n+]2-c2ccccc2)cc1Br	–	–	–	-31	–	–
N#Cc1c(-c2ccccc2)[nH]c(=O)[nH]c1=O	–	–	–	-35	–	–
COc1ccc(-c2noc(N3CCC(C(=O)Nc4ccccc4Cl)CC3)n2)cc1	–	–	–	-34	–	–
O=C(Nc1ccccc1F)c1ccc(Cn2nc(N3CCN(c4ccccc4)CC3)ccc2=O)o1	–	–	–	–	–	–
NS(=O)(=O)c1ccc(CCNC(=O)c2ccc(CS(=O)(=O)c3ccc(Br)cc3)o2)cc1	–	–	–	–	–	–
CC(C)N(Cc1nc(-c2ccc(Cl)cc2)no1)C(=O)c1ccco1	–	–	–	–	–	–
SMILES	TRHR agonist	USP1 inh	D1 agonist	D1 antagonist	D1 potentiator	TRHR enhancer
CC(C)OC(=O)CSc1nnc(-c2cccnc2)n1N	–	–	–	-31	–	–
CCCOc1ccc(CNC(=O)C2CCN(C(=O)c3sccc3-n3cccc3)CC2)cc1	–	–	–	–	–	–
Cc1cc2cc(CNC(=O)Cc3ccc([N+](=O)[O-])cc3)ccc2n1C	–	–	–	-31	–	–
CCOC(=O)C1CCCN(S(=O)(=O)c2ccc3c(c2)N(C)C(=O)CC(=O)N3C)C1 (configuration not stated)	–	–	–	-45!	–	–
C=CCn1c(=O)/c(=C/c2ccc(C)o2)s/c1=C(/C#N)C(=O)c1ccccc1	–	?	58	–	–	–
O=C(CSc1ncc(S(=O)(=O)c2ccc(Cl)cc2)c(=O)[nH]1)Nc1cccc(C(F)(F)F)c1	–	–	–	-32	–	–
COc1ccc(S(=O)(=O)c2c(Nc3ccccc3F)sc(C(=O)c3cccc(OC)c3)c2N)cc1	–	–	80	–	–	–
CCOc1ccc(CN(C(=O)c2cccs2)C2CCS(=O)(=O)C2)cc1 (configuration not stated)	–	–	–	-43	–	–
Cc1ccccc1OCCn1c(=S)[nH]c2ccccc21	–	–	–	–	–	–
COc1ccc(N(C(=O)c2ccco2)S(=O)(=O)c2cccc([N+](=O)[O-])c2)cc1	–	–	–	–	–	–
Cc1nn(C)c2c1c(C(F)(F)F)cc(=O)n2C(C)C(=O)NCCc1ccccc1 (configuration not stated)	–	–	–	–	–	–
CCOC(=O)c1c(C)sc(-c2c(-c3cccc(Cl)c3)[nH]c3c2c(=O)n(C)c(=O)n3C)c1O	169	16µM	315	–	–	–
O=C(O)CCCC(=O)Nc1ccc(Br)cc1	–	–	–	–	–	–
NS(=O)(=O)c1ccc(Nc2nc(-c3ccc(O)cc3)cs2)cc1	–	–	–	–	–	–
CC(Oc1ccc(Cl)cc1Cl)C(=O)NNC(=O)C(=O)N1CCCCC1 (configuration not stated)	–	–	–	-85.7	–	–
N#C/C(=C/c1ccc(N2CCCCCC2)o1)c1ccc(Cl)cc1	–	?	–	–	–	–
COc1ccc2c(c1)c1c(c(=O)n(-c3ccccc3C)c(=O)n1CC(N)=O)n2C	–	–	–	–	–	–
Cc1ccc(NC(=S)Nc2cccc(S(=O)(=O)Nc3c(C)n(C)n(-c4ccccc4)c3=O)c2)cc1	–	–	–	–	–	32
COc1ccc(Cl)cc1NC(=O)CN(C)S(=O)(=O)c1ccc2c(c1)CCCN2C(C)=O	–	?	–	–	–	–
Cn1c(=O)c2cc(C(=O)NCCCN3CCN(c4cccc(Cl)c4)CC3)sc2c2ccccc21	–	–	–	-45	–	–
CCOC(=O)c1nn(-c2ccc(C)cc2)c(=O)cc1OCC(=O)Nc1cccc(C)c1	–	–	–	–	–	–
O=C(Nc1ccccc1Cl)c1cc2c(-c3ccccc3)nn(-c3ccccc3)c2s1	–	–	–	–	–	–
CC(C)(C)OC(=O)N1CCC(c2c(C(=O)NCc3ccc4c(c3)OCO4)cnn2-c2ccccc2Cl)CC1	–	–	–	–	–	–
CCC(=O)Nc1cccc(NC(=O)c2ccc(C)c([N+](=O)[O-])c2)c1	–	–	–	–	–	–
Cn1c(C(=O)NCc2ccccc2F)cc2oc3ccccc3c21	–	–	–	-56.9	–	–
CCN(CC)CCNC(=O)c1ccc(NC(=O)c2cccc(S(=O)(=O)Nc3ccc(C)cc3)c2)cc1	–	–	–	-77.0	–	–

Bioassay records deposited in PubChem BioAssay by National Center for Advancing Translational Sciences (NCATS).
